In PubChem BioAssay:
Active and inactive are the calls of the source.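 Rule for the calls, unless noted: active = normalized viability below 100% at a tested concentration; inactive = the rest.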

How the values were obtained:
[1] = viability loss with induced miR-34 in A549 – imaging, A549 dox-inducible miR-34, nuclei and caspase counts, primary screen (AID 1347080;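 active = compounds whose cell count with miR-34 switched on is under 0.7 times the count with it off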); settings: A549 miR-34 inducible, Hoechst nuclei count, 48 h
[2] = MELAS cybrid and Rieske KO viability enhancers – cell-based, MELAS cybrids, Rieske KO mouse fibroblasts, CellTiter-Glo, primary screen (AID 1508586;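 active = mean z-score across replicates of 1.96 or higher in either the MELAS or the Rieske mutant cell line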;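 note: z relative to plate mean and SD of compound and empty wells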); settings: low glucose
[3] = drug combination growth inhibition, ovarian cancer – cell-based, oncology-focused library, rucaparib conditional, profiling panel (AID 1508598); settings: patient-derived ovarian cancer cells, CellTiter-Glo viability, 144 h, stronger effect = lower value
[4] = stronger effect = lower value, cell number ratio, induced over uninduced
[5] = measured here: relative caspase fold change +Dox/-Dox
[6] = measured here: total cells with miR-34 induction, stronger effect = lower value
[7] = measured here: total cells without miR-34 induction
[8] = MELAS cybrid survival, CellTiter-Glo 48 h, stronger effect = higher value
[9] = Rieske KO mouse fibroblast survival, CellTiter-Glo 72 h
[10] = at 0.000305 µM, OCI-C5x cells, with rucaparib 10 µM, 100% = cells with rucaparib alone
[11] = at 0.000305 µM, OCI-C5x cells, without rucaparib
[12] = at 0.000305 µM, OCI-P5x cells, with rucaparib 20 µM, 100% = cells with rucaparib alone
[13] = at 0.000305 µM, OCI-P5x cells, without rucaparib
[14] = at 0.00122 µM, OCI-C5x cells, with rucaparib 10 µM, 100% = cells with rucaparib alone
[15] = at 0.00122 µM, OCI-C5x cells, without rucaparib
[16] = at 0.00122 µM, OCI-P5x cells, with rucaparib 20 µM, 100% = cells with rucaparib alone
[17] = at 0.00122 µM, OCI-P5x cells, without rucaparib
[18] = at 0.00488 µM, OCI-C5x cells, with rucaparib 10 µM, 100% = cells with rucaparib alone
[19] = at 0.00488 µM, OCI-C5x cells, without rucaparib
[20] = at 0.00488 µM, OCI-P5x cells, with rucaparib 20 µM, 100% = cells with rucaparib alone
[21] = at 0.00488 µM, OCI-P5x cells, without rucaparib
[22] = at 0.0195 µM, OCI-C5x cells, with rucaparib 10 µM, 100% = cells with rucaparib alone
[23] = at 0.0195 µM, OCI-C5x cells, without rucaparib
[24] = at 0.0195 µM, OCI-P5x cells, with rucaparib 20 µM, 100% = cells with rucaparib alone
[25] = at 0.0195 µM, OCI-P5x cells, without rucaparib
[26] = at 0.0781 µM, OCI-C5x cells, with rucaparib 10 µM, 100% = cells with rucaparib alone
[27] = at 0.0781 µM, OCI-C5x cells, without rucaparib
[28] = at 0.0781 µM, OCI-P5x cells, with rucaparib 20 µM, 100% = cells with rucaparib alone
[29] = at 0.0781 µM, OCI-P5x cells, without rucaparib
[30] = at 0.313 µM, OCI-C5x cells, with rucaparib 10 µM, 100% = cells with rucaparib alone
[31] = at 0.313 µM, OCI-C5x cells, without rucaparib
[32] = at 0.313 µM, OCI-P5x cells, with rucaparib 20 µM, 100% = cells with rucaparib alone
[33] = at 0.313 µM, OCI-P5x cells, without rucaparib
[34] = at 1.25 µM, OCI-C5x cells, with rucaparib 10 µM, 100% = cells with rucaparib alone
[35] = at 1.25 µM, OCI-C5x cells, without rucaparib
[36] = at 1.25 µM, OCI-P5x cells, with rucaparib 20 µM, 100% = cells with rucaparib alone
[37] = at 1.25 µM, OCI-P5x cells, without rucaparib
[38] = at 5 µM, OCI-C5x cells, with rucaparib 10 µM, 100% = cells with rucaparib alone
[39] = at 5 µM, OCI-C5x cells, without rucaparib
[40] = at 5 µM, OCI-P5x cells, with rucaparib 20 µM, 100% = cells with rucaparib alone
[41] = at 5 µM, OCI-P5x cells, without rucaparib

CCNC(=O)c1noc(-c2cc(Cl)c(O)cc2O)c1-c1ccc(OC)cc1
2420: cell count [1, 7]
0.496: fold change [1, 5]
2390: cell count [1, 6]
inactive: fold change [1, 4] 0.987 | viability [3, 10] 129% | viability [3, 11] 113% | viability [3, 12] 105% | viability [3, 14] 120% | viability [3, 15] 120% | viability [3, 16] 101% | viability [3, 17] 102% | viability [3, 18] 138% | viability [3, 19] 120% | viability [3, 20] 100% | viability [3, 21] 101% | viability [3, 22] 181% | viability [3, 23] 140%
active: z-score [2, 8] 2.58 | viability [3, 13] 98% | viability [3, 24] 33.1% | viability [3, 25] 82.6% | viability [3, 26] 73.6% | viability [3, 27] 39.7% | viability [3, 28] 17.1% | viability [3, 29] 9.14% | viability [3, 30] 39% | viability [3, 31] 22.6% | viability [3, 32] 12% | viability [3, 33] 7.17% | viability [3, 34] 9.37% | viability [3, 35] 6.36% | viability [3, 36] 4.69% | viability [3, 37] 4.76% | viability [3, 38] 8.73% | viability [3, 39] 6.88% | viability [3, 40] 4.38% | viability [3, 41] 3.37%
-1.9: z-score [2, 9]

CN(C)CCOc1ccc(-c2nc(-c3ccc4c(c3)CCC4=NO)c(-c3ccncc3)[nH]2)cc1
7200: cell count [1, 7]
active: viability [3, 12] 72.5% | viability [3, 13] 88.8% | viability [3, 16] 70.7% | viability [3, 17] 68.7% | viability [3, 20] 70.2% | viability [3, 21] 74.7% | viability [3, 24] 69.4% | viability [3, 25] 73.6% | viability [3, 28] 83.1% | viability [3, 32] 85.3% | viability [3, 36] 78.5% | viability [3, 40] 1.04%
1.04: fold change [1, 5]
inactive: fold change [1, 4] 0.921 | z-score [2, 8] -0.178 | viability [3, 10] 124% | viability [3, 11] 144% | viability [3, 14] 121% | viability [3, 15] 132% | viability [3, 18] 121% | viability [3, 19] 153% | viability [3, 22] 109% | viability [3, 23] 138% | viability [3, 26] 125% | viability [3, 27] 133% | viability [3, 29] 111% | viability [3, 30] 119% | viability [3, 31] 140% | viability [3, 33] 114% | viability [3, 34] 120% | viability [3, 35] 153% | viability [3, 37] 108% | viability [3, 38] 136% | viability [3, 39] 187% | viability [3, 41] 102%
0.963: z-score [2, 9]
6630: cell count [1, 6]

COc1ccc2cc1Oc1ccc(cc1)CC1c3cc(c(OC)cc3CCN1C)Oc1c(OC)c(OC)cc3c1C(C2)N(C)CC3 (stereo unspecified)
-0.273: z-score [2, 9]
inactive: fold change [1, 4] 0.908 | z-score [2, 8] -0.603
6590: cell count [1, 6]
0.992: fold change [1, 5]
7260: cell count [1, 7]

OC(c1cc(C(F)(F)F)nc2c(C(F)(F)F)cccc12)[C@H]1CCCCN1 (stereo partly specified)
5320: cell count [1, 6]
0.688: fold change [1, 5]
6090: cell count [1, 7]
inactive: fold change [1, 4] 0.875 | z-score [2, 8] 0.101
-0.0437: z-score [2, 9]

Cc1cc(C)c(-c2csc(NC(=O)c3ccccc3)n2)c(C)c1
3610: cell count [1, 6]
0.759: fold change [1, 5]
active: viability [3, 10] 97.8% | viability [3, 13] 97.3% | viability [3, 15] 97.2% | viability [3, 23] 96.2% | viability [3, 37] 100% | viability [3, 38] 99.6% | viability [3, 40] 86.6% | viability [3, 41] 95.6%
inactive: fold change [1, 4] 0.83 | z-score [2, 8] -0.374 | viability [3, 11] 101% | viability [3, 12] 104% | viability [3, 14] 113% | viability [3, 16] 101% | viability [3, 17] 104% | viability [3, 18] 108% | viability [3, 19] 107% | viability [3, 20] 103% | viability [3, 21] 104% | viability [3, 22] 104% | viability [3, 24] 103% | viability [3, 25] 105% | viability [3, 26] 111% | viability [3, 27] 105% | viability [3, 28] 105% | viability [3, 29] 102% | viability [3, 30] 111% | viability [3, 31] 103% | viability [3, 32] 104% | viability [3, 33] 101% | viability [3, 34] 113% | viability [3, 35] 104% | viability [3, 36] 103% | viability [3, 39] 113%
0.994: z-score [2, 9]
4340: cell count [1, 7]

CC(C)NCCCn1c(Sc2cc3c(cc2I)OCO3)nc2c(N)ncnc21
2430: cell count [1, 7]
-0.929: z-score [2, 9]
2580: cell count [1, 6]
active: z-score [2, 8] 3.04 | viability [3, 12] 95.1% | viability [3, 13] 94.7% | viability [3, 17] 94.3% | viability [3, 20] 99.8% | viability [3, 21] 98.3% | viability [3, 25] 97.9% | viability [3, 31] 60.7% | viability [3, 32] 15.7% | viability [3, 33] 9.78%
inactive: fold change [1, 4] 1.06 | viability [3, 10] 125% | viability [3, 11] 112% | viability [3, 14] 129% | viability [3, 15] 108% | viability [3, 16] 102% | viability [3, 18] 119% | viability [3, 19] 107% | viability [3, 22] 126% | viability [3, 23] 122% | viability [3, 24] 101% | viability [3, 26] 139% | viability [3, 27] 127% | viability [3, 28] 105% | viability [3, 29] 107% | viability [3, 30] 143%
0.435: fold change [1, 5]
